DAX1 inh-1: DAX1 (NR0B1) inhibition, primary screen | HEK293T StAR-luciferase reporter, SF-1/DAX-1 repression relief | inhibition, % at 6.8 µM | 1.1% of 370,000 active | AID 652010;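 active means inhibition above the mean over all tested compounds plus 3 SD, cut at about 3.6% in these data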;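 further: 0% = DAX-1 cells with DMSO and 100% = cells lacking DAX-1 with DMSO; higher inhibition means more luminescence from relief of DAX-1 repression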
DAX1 inh-2: inhibitors of human orphan nuclear receptor DAX1 (NR0B1); P51843; AID 504766; HEK293 Gal4-DAX1 luciferase reporter, luminescence; 0.99% of 340,000 active; inhibition, % at 6.75 µM;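 active means inhibition above the mean over all tested compounds plus 3 SD, cut at about 4.2% in these data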;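 further: 0% = DAX1-transfected cells with DMSO and 100% = empty-vector control cells with DMSO; inhibition shows as a rise in luminescence from relieved DAX1 repression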
Target sequence (P51843 207-470 limits assumed): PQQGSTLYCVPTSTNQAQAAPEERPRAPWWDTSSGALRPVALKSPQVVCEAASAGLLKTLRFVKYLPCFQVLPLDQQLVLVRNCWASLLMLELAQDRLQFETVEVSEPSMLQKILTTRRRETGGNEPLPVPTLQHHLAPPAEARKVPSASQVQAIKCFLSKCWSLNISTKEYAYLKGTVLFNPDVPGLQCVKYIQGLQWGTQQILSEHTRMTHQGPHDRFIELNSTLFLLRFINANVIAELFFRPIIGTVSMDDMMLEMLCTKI
ssDAF-12 act: activators of S. stercoralis DAF-12 nuclear receptor; HEK293 ssDAF-12/GRIP1 lit1-tk-luc reporter, luminescence; % of 3 µM dafachronic acid response; activation, % at 6.8 µM; 1% of 370,000 active;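 active means activation above the mean over all tested compounds plus 3 SD, cut at about 0.9% in these data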;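 further: 0% = DMSO-only wells and 100% = 3 µM delta7-dafachronic acid wells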
hgDAF-12 ag: hgDAF-12 agonism, primary luciferase screen; HEK293 GAL4-hgDAF12 UAS-luciferase reporter, agonist luminescence; normalized to butyrate control; activation, % at 6.8 µM; 1.8% of 370,000 active;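 active means activation above a cutoff set at the mean of all screened compounds plus 3 SD, cut at about 10% in these data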;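 further: 0% = DMSO wells and 100% = sodium butyrate wells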
hcDAF-12 act: activators of H. contortus DAF-12 nuclear receptor; HEK293 hcDAF-12 lit1-tk-luc reporter, luminescence; 0% DMSO, 100% Δ7-dafachronic acid; activation, % at 6.8 µM; 1.4% of 370,000 active;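 active means activation above the mean of all tested compounds plus 3 SD, cut at about 5.5% in these data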;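 further: 100% = response to 3 µM Δ7-dafachronic acid high control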
The depositor's hits bear a star; . = no result shown. Only some compounds are listed: those with a hit (about 4.1% of all), similar ones and a draw of the others.

SMILES	DAX1 inh-1	DAX1 inh-2	ssDAF-12 act	hgDAF-12 ag	hcDAF-12 act
COc1ccccc1NC(=S)NNC(=O)c1ccccc1	1.7	1.2	0.1	10.7*	0.3
O=C(O)c1ccc(-n2c(-c3cc(-c4ccco4)[nH]n3)n[nH]c2=S)cc1	-0.1	-0.6	-1.0	-0.3	-1.1
O=C(NCc1ccccc1)/C(=C\c1cccc([N+](=O)[O-])c1)NC(=O)c1ccco1	0.0	1.8	-1.6	-1.8	1.4
COc1cccc(CNC(=O)[C@@H]2CCCN2C(=O)[C@@H]2CCCN2)c1	0.8	.	-0.9	-0.2	-0.9
CC(C)(C)c1ccc(C(=O)NCc2ccccc2)cc1	1.6	2.0	-1.2	10.0	1.6
COc1ccc(NC(=O)Cn2c(CCC(=O)O)ccc2-c2ccccc2)cc1	0.1	0.1	-0.4	1.2	-1.5
CCCOc1ccc(/C=C/C(=O)OCC(=O)N(C)c2c(N)n(Cc3ccccc3)c(=O)[nH]c2=O)cc1OCC	-0.6	-0.7	-0.9	0.5	-1.0
CC(NC1CCN(Cc2ccccc2)CC1)c1ccc(F)cc1 (centres undefined)	-0.8	0.0	1.1*	-1.6	-2.3
Cc1ccc(S(=O)(=O)NCC(=O)OCC(=O)Nc2ccccc2OC(F)F)cc1	-0.1	5.9*	-1.2	-0.8	-1.1
COc1cccc(C(=O)NCCC2=CCCCC2)c1OC	3.2	4.5*	0.7	8.2	1.8
Cc1cccc(C2CC(c3ccccc3)Nc3ncnn32)c1 (centres undefined)	0.1	5.6*	-1.6	-0.7	-1.5
O=c1[nH]c2ccccc2cc1-c1noc(-c2cccnc2)n1	0.3	0.3	-0.7	-0.3	3.0
COc1cc(-c2cc(=O)c3c(O)cc(O)cc3o2)cc(OC)c1OC	-0.9	.	-1.8	-4.3	-1.7
CCCCCn1nnc2c(=O)oc3ccccc3c21	-0.1	-0.5	1.1*	-1.6	-1.1
CC(C)C(NS(=O)(=O)c1ccc2c(c1)oc(=O)n2C)C(=O)N1CCN(c2ccccc2F)CC1 (centres undefined)	-0.6	4.8*	-0.6	-0.6	-1.0
COc1ccc(-c2csc(-c3ccc(O)cc3)n2)cc1	-2.1	-3.3	0.0	12.7*	1.9
CC(C(=O)N1CCN(c2ccccc2)CC1)N1C(=O)C2CC=CCC2C1=O (centres undefined)	-0.2	5.0*	-0.3	0.0	-2.0
CCOc1ccc2nc(NC(=O)c3ccoc3C)sc2c1	2.5	-2.6	0.4	11.0*	6.2*
COc1ccc(NS(=O)(=O)NC(=O)c2c[nH]c3ccccc23)cc1	0.3	-0.1	-0.5	1.9	5.8*
CCN(CC)c1cc2c(c3c1ccn3C)C1CCC2O1 (centres undefined)	-0.2	.	0.9*	-2.3	-2.3
COc1ccccc1NC(=O)Nc1cccc(C(=O)O)c1	0.2	-0.6	-1.1	2.2	-0.3
COc1cccc(/C=N/c2oc(-c3ccccc3)cc2C#N)c1O	-0.2	0.8	-0.8	1.4	-0.5
Cn1ncc(Cl)c1C(=O)Nc1ccc2c(c1)OCO2	0.8	1.3	0.0	3.6	6.3*
Cc1cc2nn(-c3ccccc3)nc2cc1NC(=O)c1cccs1	0.0	0.8	-1.3	4.5	1.0
O=C(N/N=C/c1ccc([N+](=O)[O-])cc1)c1[nH]ncc1Br	1.9	4.7*	0.1	8.8	0.2
SMILES	DAX1 inh-1	DAX1 inh-2	ssDAF-12 act	hgDAF-12 ag	hcDAF-12 act
CCN(CC(=O)Nc1ccccc1C(F)(F)F)C(=O)c1oc2ccc(OC)cc2c1C	4.2*	0.7	-0.2	4.8	-0.8
COC(=O)c1c[nH]n2c(=O)cc(C)nc12	-0.5	0.9	-1.8	-1.2	-1.9
CCOC(=O)c1c(C)[nH]c(C(=O)NCc2ccccn2)c1C	4.1*	1.1	-0.5	5.3	-0.4
Cc1ccc2nc(-c3ccc4c(c3)OCCO4)cn2c1	-2.6	-9.5	-2.5	-11.6	-5.5
COc1ccc(O)cc1	0.3	4.5*	-1.3	0.1	-0.3
O=C(Nc1nc(-c2nc3ccccc3s2)cs1)C1COc2ccccc2O1 (centres undefined)	1.0	2.0	-1.0	3.0	3.6
O=C(C/C=N/OCc1c(Cl)cccc1Cl)c1ccccc1	0.7	0.4	0.9*	5.8	3.7
Cc1cc(CCNC=O)c(C)c2c1oc1ccccc12	1.2	2.0	-0.8	6.9	-0.3
Cc1cccc2sc(NC(=O)CCn3cccc3)nc12	0.0	-1.3	-0.9	11.8*	0.3
O=C(O)c1cc(=O)c2cc(Cl)ccc2o1	-0.8	-0.4	-0.8	0.1	-0.4
O=C(NCCOc1ccccc1F)c1cc(F)c(F)cc1Cl	3.7*	1.3	1.2*	13.0*	4.9
O=c1cc(-c2ccco2)oc2ccc(Cl)cc12	-0.3	0.1	-1.1	-0.1	-1.2
O=c1[nH]c(Cc2ccccc2)nc2scc(-c3ccccc3)c12	0.1	-0.1	-1.2	0.9	-1.9
CC(=O)OC12CCCN(C1)/C(=C/c1cccnc1)C2 (centres undefined)	-0.9	.	-0.7	-2.8	0.2
COCCn1c(C(C)C)nc2oc3ccccc3c(=O)c2c1=O	-0.2	-0.1	-1.5	-0.7	-2.2
N#CC1=C(N)Oc2c(oc(CO)cc2=O)C1c1ccsc1 (centres undefined)	-0.5	-1.1	-0.2	0.3	0.2
COc1cc2oc(-c3ccc(O)cc3)cc(=O)c2c(O)c1OC	-1.7	-2.3	-1.1	3.0	-2.2
Cc1ccc(CNC(=O)CSc2ncc(C(=O)Nc3ccccc3)c(=O)n2C)cc1	1.1	1.6	1.6*	0.0	2.2
O=c1[nH]c2cc3c(cc2cc1CN(Cc1cccnc1)Cc1nnnn1Cc1ccco1)OCCO3	0.3	0.9	-0.8	1.6	-0.7
COc1ccc(C(CNC(=O)c2cccc(S(=O)(=O)Nc3ccc(F)cc3)c2)N2CCCC2)cc1 (centres undefined)	3.6*	-0.5	-0.3	-1.9	-1.7
COc1ccc(CNC(=O)CCNS(=O)(=O)c2ccc(Cl)cc2)cc1	-0.2	1.4	-1.2	1.5	-0.9
Cn1nnc(-c2ccc(OCc3ccccc3F)cc2)n1	3.8*	1.6	1.0*	8.6	1.8
O=C1NCCNC1(c1c[nH]c2ccccc12)C(F)(F)F (centres undefined)	0.4	0.6	1.4*	2.9	5.0
Cc1cc(C)c(NC(=O)C2CCCN2C)c(C)c1 (centres undefined)	-0.2	8.0*	-0.9	1.6	0.8
CC(=O)NC(c1ccccc1)c1nc(-c2ccccc2)cs1 (centres undefined)	-0.2	.	-0.4	3.6	-1.3
O=C(CSc1nnnn1-c1cccc2ccccc12)NC(C(=O)O)(c1ccccc1)c1ccccc1	0.0	-0.1	-0.6	1.6	1.1
COc1ccc(/C=C2\SC(=S)N(CCCC(=O)Nc3ccccc3C(=O)O)C2=O)cc1OC	-0.1	1.0	-1.2	-0.1	6.3*
CC(C)CCNC(=O)C1CCCN(C(=O)c2ccc3c(c2)NC(=O)CS3)C1 (centres undefined)	-1.2	.	-1.1	-4.5	-0.8
